# Data published in PubChem BioAssay (NCI).
# About 79,000 compounds went through this panel and 15% of them were active in at least one assay; those are over-represented in the sample as a whole. A number with no mark means an inactive call. Active and inactive are the calls of the source. Cut-off read from the data, not from the text of the source: active = growth inhibition above about 70%; inactive = the rest.
# What was measured:
# [1] = NCI Yeast Anticancer Drug Screen. Data for the rad52 strain (AID 147);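 note: 0% = growth of vehicle-treated control cultures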; conditions: S. cerevisiae rad52 mutant growth inhibition, hits give high values
# In short: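 Vehicle-treated cultures served as the reference for growth inhibition of compound-exposed yeast bearing a DNA repair mutation.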
# [2] = NCI Yeast Anticancer Drug Screen. Data for the wt1 strain (AID 149);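 note: 0% = growth of vehicle-treated wt1 cultures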; conditions: S. cerevisiae wt1 strain (SPY 50644) growth inhibition, hits give high values
# In short: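 wt1 strain grown with compound or vehicle; inhibition taken from the growth difference.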
# [3] = NCI Yeast Anticancer Drug Screen. Data for the rad50EPP+ strain (AID 151);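 note: 0% = growth of vehicle-treated control cultures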; conditions: S. cerevisiae rad50 mutant strain, hits give high values
# In short: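 In this screen, rad50EPP+ yeast were exposed to compounds. Growth inhibition was scored against vehicle-treated controls.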
# [4] = NCI Yeast Anticancer Drug Screen. Data for the mgt1 strain (AID 153); conditions: S. cerevisiae mgt1 mutant growth inhibition, hits give high values
# In short: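 mgt1 strain exposed; growth vs vehicle control recorded as inhibition.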
# [5] = NCI Yeast Anticancer Drug Screen. Data for the rad50 strain (AID 155);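 note: 0% = growth of vehicle-only cultures of the same strain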; conditions: S. cerevisiae rad50 strain growth inhibition, hits give high values
# In short: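 DNA repair mutant yeast, compound exposure, growth read-out; inhibition is taken relative to vehicle.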
# [6] = NCI Yeast Anticancer Drug Screen. Data for the mec2-1 strain (AID 157); conditions: S. cerevisiae mec2-1 strain, hits give high values
# In short: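 Vehicle-treated cultures served as reference for growth inhibition of compound-exposed mec2-1 yeast.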
# [7] = NCI Yeast Anticancer Drug Screen. Data for the rad14 strain (AID 159);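 note: 0% = growth of vehicle-treated control cultures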; conditions: S. cerevisiae rad14 strain growth inhibition, hits give high values
# In short: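 DNA repair-defective yeast, compound-exposed; % growth inhibition derived by comparison with vehicle-treated controls.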
# [8] = NCI Yeast Anticancer Drug Screen. Data for the sgs1 mgt1 strain (AID 161);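 note: 0% = growth of cultures given vehicle only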; conditions: S. cerevisiae sgs1 mgt1 strain, hits give high values
# In short: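 Mutant yeast exposed to compound; growth scored against vehicle-only wells.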
# [9] = NCI Yeast Anticancer Drug Screen. Data for the CLN2oe strain (AID 163);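 note: 0% = growth of vehicle-only control cultures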; conditions: S. cerevisiae CLN2oe strain, hits give high values
# In short: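 Inhibition relative to vehicle-treated yeast is reported. Cells: strain with genetic alteration in cell-cycle control, grown with compound.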
# [10] = NCI Yeast Anticancer Drug Screen. Data for the cln2 rad14 strain (AID 165);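 note: 0% = growth equal to vehicle treated cultures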; conditions: S. cerevisiae cln2 rad14 strain, hits give high values
# In short: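 Each compound was tested on cln2 rad14 yeast. Inhibition of growth was calculated against vehicle-exposed controls.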
# [11] = NCI Yeast Anticancer Drug Screen. Data for the bub3 strain (AID 167); conditions: S. cerevisiae bub3 mutant strain, hits give high values
# In short: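 In this screen, a yeast mutant lacking normal mitotic checkpoint function is challenged with compound. Relative growth versus vehicle gives the inhibition value.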
# [12] = NCI Yeast Anticancer Drug Screen. Data for the wt2 strain (AID 169);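 note: 0% = growth of vehicle-treated yeast cultures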; conditions: S. cerevisiae wt2 strain growth inhibition, hits give high values
# In short: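 Inhibition of yeast growth was determined after compound treatment, normalised to controls receiving only vehicle.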
# [13] = NCI Yeast Anticancer Drug Screen. Data for the mlh1 strain (AID 171);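 note: 0% = growth of vehicle-treated control cultures of the same strain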; conditions: S. cerevisiae mlh1 strain growth inhibition, hits give high values
# In short: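 Vehicle-normalised growth inhibition of a repair- or checkpoint-altered yeast strain following compound treatment.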
# [14] = NCI Yeast Anticancer Drug Screen. Data for the sgs1 strain (AID 173);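 note: 0% = growth of vehicle-only control cultures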; conditions: S. cerevisiae sgs1 mutant, hits give high values
# In short: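 Screen format: yeast with repair or checkpoint alterations, compound exposure, growth read relative to vehicle.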
# [15] = NCI Yeast Anticancer Drug Screen. Data for the mlh1 rad18 strain (AID 175); conditions: S. cerevisiae mlh1 rad18 strain growth inhibition, hits give high values
# In short: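 Vehicle-treated cultures served as the reference for growth inhibition in a yeast strain carrying DNA damage repair alterations exposed to each compound.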
# [16] = NCI Yeast Anticancer Drug Screen. Data for the rad18 strain (AID 177); conditions: S. cerevisiae rad18 mutant growth inhibition, hits give high values
# In short: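 Test articles were incubated with altered yeast defective in DNA damage repair. Results are given as inhibition of growth versus vehicle.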
# [17] = at 5.0 µM (retest, dose inferred, filed as 0.5)
# [18] = at 50.0 µM (retest, dose inferred, filed as 5.0)
structure (smiles),measurement,setting,value
CC(C)(C)c1ccc2c(c1)C(=O)c1ccccc1C2=O,growth inhibition,[1]; at 1.2 µM,-9%
same,growth inhibition,[1]; at 3.7 µM,-13%
same,growth inhibition,[1]; at 11.0 µM,-15%
same,growth inhibition,[1]; at 33.0 µM,-6%
same,growth inhibition,[1]; at 100.0 µM,4%
same,growth inhibition,[2]; at 1.2 µM,0%
same,growth inhibition,[2]; at 3.7 µM,12%
same,growth inhibition,[2]; at 11.0 µM,14%
same,growth inhibition,[2]; at 33.0 µM,12%
same,growth inhibition,[2]; at 100.0 µM,15%
same,growth inhibition,[3]; at 1.2 µM,-9%
same,growth inhibition,[3]; at 3.7 µM,-1%
same,growth inhibition,[3]; at 11.0 µM,18%
same,growth inhibition,[3]; at 33.0 µM,27%
same,growth inhibition,[3]; at 100.0 µM,28%
same,growth inhibition,[4]; at 1.2 µM,-3%
same,growth inhibition,[4]; at 3.7 µM,-9%
same,growth inhibition,[4]; at 11.0 µM,-7%
same,growth inhibition,[4]; at 33.0 µM,-7%
same,growth inhibition,[4]; at 100.0 µM,-4%
same,growth inhibition,[5]; at 1.2 µM,-17%
same,growth inhibition,[5]; at 3.7 µM,-18%
same,growth inhibition,[5]; [17],14%
same,growth inhibition,[5]; at 11.0 µM,-19%
same,growth inhibition,[5]; at 33.0 µM,8%
same,growth inhibition,[5]; [18],5%
same,growth inhibition,[5]; at 50.0 µM,-2.85%
same,growth inhibition,[5]; at 100.0 µM,6%
same,growth inhibition,[6]; at 1.2 µM,-6%
same,growth inhibition,[6]; at 3.7 µM,-6%
same,growth inhibition,[6]; [17],8%
same,growth inhibition,[6]; at 11.0 µM,-6%
same,growth inhibition,[6]; at 33.0 µM,-9%
same,growth inhibition,[6]; [18],8%
same,growth inhibition,[6]; at 50.0 µM,-17.9%
same,growth inhibition,[6]; at 100.0 µM,-5%
same,growth inhibition,[7]; at 1.2 µM,1%
same,growth inhibition,[7]; at 3.7 µM,-13%
same,growth inhibition,[7]; at 11.0 µM,-6%
same,growth inhibition,[7]; at 33.0 µM,2%
same,growth inhibition,[7]; at 100.0 µM,13%
same,growth inhibition,[8]; [17],9%
same,growth inhibition,[8]; [18],20%
same,growth inhibition,[8]; at 50.0 µM,0.45%
same,growth inhibition,[9]; at 1.2 µM,-11%
same,growth inhibition,[9]; at 3.7 µM,-12%
same,growth inhibition,[9]; at 11.0 µM,-14%
same,growth inhibition,[9]; at 33.0 µM,-13%
same,growth inhibition,[9]; at 100.0 µM,-12%
same,growth inhibition,[10]; [17],-7%
same,growth inhibition,[10]; [18],0%
same,growth inhibition,[10]; at 50.0 µM,-6.45%
same,growth inhibition,[11]; at 1.2 µM,4%
same,growth inhibition,[11]; at 3.7 µM,24%
same,growth inhibition,[11]; [17],25%
same,growth inhibition,[11]; at 11.0 µM,65%
same,growth inhibition,[11]; at 33.0 µM,78% (active)
same,growth inhibition,[11]; [18],85% (active)
same,growth inhibition,[11]; at 50.0 µM,89% (active)
same,growth inhibition,[11]; at 100.0 µM,91% (active)
same,growth inhibition,[12]; at 1.2 µM,1%
same,growth inhibition,[12]; at 3.7 µM,6%
same,growth inhibition,[12]; at 11.0 µM,10%
same,growth inhibition,[12]; at 33.0 µM,10%
same,growth inhibition,[12]; at 100.0 µM,25%
same,growth inhibition,[13]; at 1.2 µM,-15%
same,growth inhibition,[13]; at 3.7 µM,-10%
same,growth inhibition,[13]; at 11.0 µM,-10%
same,growth inhibition,[13]; at 33.0 µM,-10%
same,growth inhibition,[13]; at 100.0 µM,12%
same,growth inhibition,[14]; at 1.2 µM,-13%
same,growth inhibition,[14]; at 3.7 µM,-7%
same,growth inhibition,[14]; at 11.0 µM,0%
same,growth inhibition,[14]; at 33.0 µM,5%
same,growth inhibition,[14]; at 100.0 µM,17%
same,growth inhibition,[15]; [17],5%
same,growth inhibition,[15]; [18],26%
same,growth inhibition,[15]; at 50.0 µM,-4.9%
same,growth inhibition,[16]; at 1.2 µM,-11%
same,growth inhibition,[16]; at 3.7 µM,-9%
same,growth inhibition,[16]; at 11.0 µM,-6%
same,growth inhibition,[16]; at 33.0 µM,-6%
same,growth inhibition,[16]; at 100.0 µM,-14%
